Experimental data reported in PubChem BioAssay AID741 (SRMLSC, 2007).
Inconclusive results are not listed. Active and inactive are the calls of the source. Cut-off read from the data, not from the text of the source: active = toxicity enhancement factor above about 0.054; inconclusive = between about 0.00067 and that limit; inactive = weaker than that.

Assay: MRP-overexpressing cell chemosensitization – dose response (AID 741)
Conditions: MRP-overexpressing cells, viability with/without cytotoxic drug; slope difference: measured here: slope difference tox minus reversal, stronger effect = higher value; toxicity enhancement factor: stronger effect = higher value; viability: measured here: viability series, compound alone, at 10 µM, stronger effect = lower value

SMILES	slope difference	toxicity enhancement factor	viability [%]
O=C1CCCC2C3CCCN4CCCC(CN12)C34 (stereo unspecified)	-0.494	-0.0048 (inactive)	94.7
O[C@H]1[C@H](O)[C@@H](O)CN2CC[C@H](O)[C@H]12	-0.39	-0.0036 (inactive)	98.5
